Source: PubChem BioAssay (National Center for Advancing Translational Sciences (NCATS))
The list is not random: actives were taken first. Their share in the collection is about 6.3%.
HepG2 tox: counter-screen for TGF-b inhibitors: cytotoxicity in HepG2 cells; HepG2 CAGA-GFP viability, ATP luminescence, 18 h; Potency, µM (top dose mostly 46.1 µM), hits mostly cytotoxic; 410,000 tested, 0.76% active
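CellTiter-Glo luminescence gave cytotoxicity after 18 hours at 37 degrees C. The cells were HepG2 CAGA-GFP in 1% FBS DMEM, stimulated with 500 pg/mL TGF-beta after compound addition. %Activity was normalised to no-cell wells (complete cell-killing) and DMSO (no toxicity), and curves were fitted and classified.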
RORgamma inh: ROR gamma (mouse) transcription inhibition; Drosophila S2 Gal4-RORgamma UAS-luciferase reporter, 20 h; Potency, µM (highest dose often 53.6 µM), hits mostly inhibitors; 310,000 tested, 5.4% active; AID 2551; note: nearly all actives have a fitted effect of over 60% in size
Target sequence (P51450 whole entry, looked up, the tested form may be a part): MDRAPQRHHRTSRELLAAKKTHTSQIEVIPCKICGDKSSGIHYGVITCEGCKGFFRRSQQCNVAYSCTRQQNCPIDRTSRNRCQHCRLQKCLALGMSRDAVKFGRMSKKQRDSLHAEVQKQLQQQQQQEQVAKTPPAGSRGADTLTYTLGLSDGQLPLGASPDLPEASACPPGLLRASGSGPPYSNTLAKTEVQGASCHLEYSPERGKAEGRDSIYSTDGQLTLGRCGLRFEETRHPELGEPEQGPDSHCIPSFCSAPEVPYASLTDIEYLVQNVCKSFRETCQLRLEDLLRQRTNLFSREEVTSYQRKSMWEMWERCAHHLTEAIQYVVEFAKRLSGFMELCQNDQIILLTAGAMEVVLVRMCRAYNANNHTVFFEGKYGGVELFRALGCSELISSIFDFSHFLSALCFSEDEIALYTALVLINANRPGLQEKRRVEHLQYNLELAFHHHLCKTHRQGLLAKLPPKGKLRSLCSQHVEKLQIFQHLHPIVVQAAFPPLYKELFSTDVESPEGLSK
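Compounds are pin-transferred onto Drosophila Schneider cells expressing a copper-inducible Gal4–ROR gamma transactivation domain fusion. After 1 hr, copper sulfate is added to 700 uM final; luciferase is read 20 hr later.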
Gal4-VP16 FLuc: counter-screen for ROR gamma inhibitors: Gal4-VP16 reporter; Drosophila S2 Gal4-VP16 UAS-luciferase, luminescence, 20 h; Potency, µM (doses to about 53.6 µM), usual class: inhibitors; 310,000 tested, 3.5% active; AID 2546;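 note: Gal4-VP16 expression switched on by copper sulfate through the metallothionein promoter; nearly all actives have a fitted effect of over 50% in size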
S2 tox: reduces viability in counter-screen for ATXN expression inhibitors; S2 cells (HEK-293 line with an ATXN2-luciferase reporter) viability, CellTiter-Fluor protease fluorescence, 24 h; Potency, µM (top dose mostly 56.7 µM), most hits filed as cytotoxic; 400,000 tested, 0.49% active; note: nearly all actives have a fitted effect of over 40% in size
TGFb inhibitor: inhibitors of TGF-b signaling; HepG2 CAGA-GFP TGF-b/SMAD3 reporter, GFP fluorescence, 18 h; TGF-beta stimulated, 500 pg/mL final; Potency, µM (series often up to 46.1 µM), hits mostly inhibitors; 410,000 tested, 1.2% active; AID 588855; note: nearly all actives have a fitted effect of over 65% in size
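Inhibition of TGF-beta-driven CAGA-GFP reporter expression in HEPG2 cells is measured by cellular GFP fluorescence after 18 h stimulation with 500 pg/mL recombinant TGF-beta in 1% FBS medium at 37 degrees C.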
ATXN2 expr inh: inhibitors of ATXN2 expression | AID 1745845 | Potency, µM (top dose mostly 57 µM), hits mostly inhibitors | HEK-293 ATXN2-luciferase reporter, luminescence, 24 h | 360,000 tested, 0.72% active; note: nearly all actives have a fitted effect of over 55% in size
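qHTS (up to 57 uM final) was run with 24 h compound exposure of reporter cells at 37 °C. Each well was multiplexed: SteadyGlo luminescence measured ATXN2-luciferase expression after a fluorogenic Gly-Phe-AFC viability readout (25 uM final).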
Hits are given with their value; n = inactive; u = inconclusive; x = no result given; ! = a repeat was not active; [ ] = another dose, or the depositor's remark. Calls come from the whole dose curve; as a rule, active = well fitted curve in the direction sought with a large enough effect; inconclusive = small, poorly fitted or top-dose-only effect, or another doubt; inactive = no such curve, though single readings can be large; an effect the other way counts as inactive or inconclusive.

SMILES	HepG2 tox	RORgamma inh	Gal4-VP16 FLuc	S2 tox	TGFb inhibitor	ATXN2 expr inh
CCCCCC(=O)N1C[C@@H](n2cc(C3CC3)nn2)[C@H](O)C[C@@H]1c1ccc(OC)cc1	n	x	x	n	n	n
O=c1cc(-c2ccc(O)c(O)c2)oc2ccccc12	x	3.16µM	n	x	x	x
Cc1ccc(C(=O)N/N=C2/NC(=O)CC(C(=O)Nc3ccccc3)S2)cc1 (stereo not drawn)	n	3.2µM	5.6µM	n	n	n
Cc1cccc(-c2ocnc2C(=O)Nc2ccccc2NC(=O)c2ccccn2)c1	n	0.56µM	8.9µM	n	u	n
Cc1ccc(-c2nnc(Sc3nc4ccccc4o3)c3ccccc23)cc1	n	8.9µM	u	u	u	u
CC(C)OCCCN(C)C1CCN(S(=O)(=O)c2ccc(-c3cc(C(F)(F)F)no3)s2)CC1	n	n	n	x	n	n
COc1ccc(-c2oc3ccccc3c(=O)c2O)cc1OC	x	6.3µM	u	x	x	x
CCCCc1c(-c2ccccc2OC)ncn1CCc1ccccc1OC	x	x	x	32µM	x	u
COCCNC(=O)CSc1nc2cc3c(cc2c(=O)n1CCCCCC(=O)NCCc1ccc(OC)c(OC)c1)OCO3	n	x	x	x	n	x
O=C(Nc1ccc2nc(SCC(=O)N3CCc4ccccc43)sc2c1)c1ccc(F)cc1	n	x	x	x	n	x
COC(=O)/C=C1/S/C(=N/N=C/c2ccco2)NC1=O	n	14µM	u	u	n	n
CN(C(=O)/C=C/c1ccccc1)C1CCS(=O)(=O)C1 (stereo not drawn)	n	n	n	n	n	n
CCC1CCCCN1S(=O)(=O)c1ccc(C(=O)Nc2nnc(C3=COCCO3)o2)cc1 (stereo not drawn)	n	0.891µM	1µM	n	n	n
COc1cccc(C2Nc3ccccc3C(=O)N2Cc2ccccc2)c1 (stereo not drawn)	n	x	x	n	n	x
CCn1c(=S)[nH]c2cc(C(=O)O)ccc21	x	n	n	x	x	x
Cc1sc2ncnc(NCCc3ccc(S(N)(=O)=O)cc3)c2c1C	n	8.91µM	2.51µM	n	n	u
COCCC1CCCCN1C(=O)c1cc(COc2ccc(-n3cncn3)cc2)on1 (stereo not drawn)	n	n	8.91µM	n	n	n
COc1ccc(CNC(=O)c2cc(C)nc3c2c(C)nn3-c2cccc(Cl)c2C)cc1	n	x	x	n	n	n
CCSc1ncnc2nc[nH]c12	n	x	x	x	n	x
COc1ccccc1Cn1ccn(CC(=O)Nc2c(C)cc(C)cc2C)c(=O)c1=O	n	x	x	x	n	x
O=C(NC(=S)NNC(=O)c1ccco1)c1ccccc1	n	11.2µM	11.2µM	n	n	n
Cc1cc(C)cc(N=Cc2ccc([N+](=O)[O-])s2)c1	n	u	18µM	u	11µM	u
Cc1cccc(Nc2nnc(SCC3CCCCO3)s2)c1 (stereo not drawn)	n	10µM	n	n	n	n
Cn1c(=O)[nH]c(=O)c2c1nc(N1CCNCC1)n2Cc1ccccc1	n	n	n	u	n	n
O=C(c1ccc(Cl)cc1)N1CCC2CC1c1cc(-c3ccccc3)ccc12 (stereo not drawn)	n	x	x	n	20µM	n
SMILES	HepG2 tox	RORgamma inh	Gal4-VP16 FLuc	S2 tox	TGFb inhibitor	ATXN2 expr inh
O=C(CCc1ccccc1)NC1(Cc2ccccc2)CCN(CCCc2ccccc2)C1=O (stereo not drawn)	n	x	x	u	13µM	u
Cc1ccccc1Cn1c(=O)n(CCCCCC(=O)NCc2ccc3c(c2)OCO3)c(=O)c2sccc21	n	x	x	x	n	x
Cc1ccc(NC(=O)CC2Sc3ccccc3NC2=O)c(Br)c1 (stereo not drawn)	n	x	x	n	n	n
CCOC(=O)C[n+]1ccc2c([nH]c3ccccc32)c1C	n	n	n	x	n	n
CC(=O)c1sc(Nc2ccccc2)nc1C	n	x	x	n	n	n
CC1=CC(C)(C)NC(=S)N1c1ccc2ccccc2c1	n	3.5µM	6.3µM	n	n	n
c1ccc2c(c1)ccn1c(Cc3ccsc3)c(C3CCCCC3)nc21	x	x	x	u	x	n
CSc1ccc(-c2ccc3c(c2)CC(CNC(=O)Cn2nc(C)nc2C)O3)cc1 (stereo not drawn)	x	x	x	n	x	x
CCN1CCN(C(=O)CCc2nnc(CCc3ccccc3OC)o2)[C@@H](C)C1=O	n	n	n	n	n	n
CCOC(=O)C1CCN(Cc2ccc(O)c3ncccc23)CC1	7.9µM	2.8µM	5µM	u	u	n
COc1ccccc1/C=C/c1ccc2cccc(O)c2n1	n	4µM	u	n	n	n
COc1ccc(F)cc1-c1cc(NC=O)c2ncc(-c3cccc(C(=O)N(C)C)c3)n2c1	n	x	x	u	n	25.1µM
C#CCNC(=O)C[C@@H]1C[C@@]2(C(=O)OC)CCCCC=C2N(Cc2ccco2)C1=O	x	x	x	n	x	n
CC(C)CCn1cnc2c(oc3nc4c(cc32)CCCC4)c1=O	n	10µM	u	u	n	n
C/C(=N/Nc1nc(C)cc(C)n1)c1ccc(Br)cc1	n	7.9µM	7.9µM	u	n	u
OCCNc1nc(-c2ccccc2)c2ccccc2n1	n	n	n	n	n	n
CN(C(=O)/C=C/c1ccccc1)C1CCCCC1	11µM	x	x	n	n	n
CC1CCCCC1NC(=O)c1cc(S(=O)(=O)N2CCOCC2)ccc1Cl (stereo not drawn)	n	x	x	n	n	n
Cc1ccc(C(=O)N/C(N)=N/c2nc3ccccc3o2)cc1	n	n	n	n	n	n
CCC1OC(C)Cc2[nH][nH]c(=O)c21 (stereo not drawn)	x	x	x	n	x	n
COc1ccc(/C=C(\C#N)c2nc(-c3cc4ccccc4oc3=O)cs2)cc1OC	n	x	x	n	n	n
CSc1ccc(C(=O)C2CCCN(C(=O)c3ccc4c(c3)no[n+]4[O-])C2)cc1 (stereo not drawn)	n	n	u	14µM	u	x
O=C(Cn1nnc(-c2ccc(CN3CCOCC3)cc2)n1)Nc1nc(-c2ccccc2)cs1	n	n	n	n	13µM	n
Oc1[nH]c2ccccc2c1N=NC(=S)NCCc1ccccc1	n	4.5µM	3.2µM	n	11µM	n
CN1C=CC(=C2C=CN(C)C=C2)C=C1	x	n	n	x	x	x
COc1cc(=O)n2c(c1C(=O)N(C)Cc1nonc1C)CCN(Cc1cc(F)ccc1F)CC2	x	x	x	n	x	x
